Compound activity deposited in PubChem BioAssay by National Center for Advancing Translational Sciences (NCATS).
TDP1 cell noCPT: qHTS for Inhibitors of human tyrosyl-DNA phosphodiesterase 1 (TDP1): qHTS in cells in absence of CPT; DT40 Tdp1-/- hTDP1 cells, no CPT, ATP luminescence, 48 h; Potency, µM (doses to about 46.2 µM), for inactives: top-dose activity change, negative = growth inhibition, actives largely listed as inhibitors; 420,000 compounds, 15% hits; AID 686978, 2013; note: % is set by controls: 0 for no effect and ±100 for the full control effect; nearly all actives have a fitted effect of over 55% in size
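Luminescent ATP content (CellTiter-Glo) served as the growth readout. Knockout chicken DT40 cells expressing human TDP1 were exposed to compounds without camptothecin for a minimum 48 hr at 37 °C.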
ATXN2 expr inh: reduces ATXN2 reporter expression in HEK-293 cells; HEK-293 ATXN2-luciferase reporter, luminescence, 24 h; Potency, µM (highest dose often 57 µM), without a hit: at the top dose activity change, negative = inhibition, hits mostly inhibitors; 360,000 compounds, 0.72% hits; note: % is set by controls: 0 for no effect and ±100 for the full control effect; nearly all actives have a fitted effect of over 55% in size
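qHTS (up to 57 uM final) was run with 24 h compound exposure of reporter cells at 37 °C. Each well was multiplexed: SteadyGlo luminescence measured ATXN2-luciferase expression after a fluorogenic Gly-Phe-AFC viability readout (25 uM final).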
S2 tox: cell viability loss in ATXN counter-screen; AID 651635; S2 cells (HEK-293 line with an ATXN2-luciferase reporter) viability, CellTiter-Fluor protease fluorescence, 24 h; 400,000 compounds, 0.49% hits; Potency, µM (top dose mostly 56.7 µM), usual class: cytotoxic; note: nearly all actives have a fitted effect of over 40% in size
DT40 TDP1 CPT: DT40-hTDP1 cell growth loss with CPT; chicken DT40 Tdp1-/-;hTDP1 cells + 20 nM CPT, ATP luminescence, 48 h; Potency, µM (titrated, usually from 46.2 µM), for the others: at the highest dose activity change, negative = growth inhibition, actives largely listed as inhibitors; 420,000 compounds, 12% hits; note: % is set by controls: 0 for no effect and ±100 for the full control effect; nearly all actives have a fitted effect of over 55% in size
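Chicken DT40 Tdp1-/- cells complemented with human TDP1, 400 cells/well, exposed to compounds plus 20 nM camptothecin for at least 48 h at 37 C; viability read as ATP content by CellTiter-Glo luminescence.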
HepG2 viability: kills HepG2 cells in TGF-b inhibitor counter-screen; HepG2 CAGA-GFP viability, ATP luminescence, 18 h; Potency, µM (top dose mostly 46.1 µM), inactives show top-dose activity change, negative = cytotoxicity, hits mostly cytotoxic; 410,000 compounds, 0.76% hits
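CellTiter-Glo luminescence gave cytotoxicity after 18 hours at 37 degrees C. The cells were HepG2 CAGA-GFP in 1% FBS DMEM, stimulated with 500 pg/mL TGF-beta after compound addition. %Activity was normalised to no-cell wells (complete cell-killing) and DMSO (no toxicity), and curves were fitted and classified.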
TGFb inhibitor: inhibitors of TGF-b signaling; HepG2 CAGA-GFP TGF-b/SMAD3 reporter, GFP fluorescence, 18 h; TGF-beta stimulated, 500 pg/mL final; Potency, µM (top dose mostly 46.1 µM), for the others: at the highest dose activity, negative = inhibition, actives largely listed as inhibitors; 410,000 compounds, 1.2% hits; AID 588855; note: % is set by controls: 0 for no effect and ±100 for the full control effect; nearly all actives have a fitted effect of over 65% in size
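TGF-beta reporter screen: HEPG2 CAGA-GFP, 1% FBS, 500 pg/mL TGF-beta final, 18 h; per-cell GFP summed per well; curves fitted and categorized by class.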
An asterisk follows results filed as active; i = inactive; ? = inconclusive; nt = no result given. Shown are actives, neighbours in structure and some others; about 17% of the full set was active somewhere. Calls come from the whole dose curve; as a rule, active = well fitted curve in the direction sought with a large enough effect; inconclusive = small, poorly fitted or top-dose-only effect, or another doubt; inactive = no such curve, though single readings can be large; an effect the other way counts as inactive or inconclusive. Potency is the fitted concentration of half-maximal effect.

SMILES | TDP1 cell noCPT | ATXN2 expr inh | S2 tox | DT40 TDP1 CPT | HepG2 viability | TGFb inhibitor
CCC(=Nc1ccc2c(c1)CCC2)c1c(O)n(C)c(=O)n(C)c1=O | 21µM* | -11% | i | 12µM* | -9% | -10%
COc1ncccc1C(=O)NCC(CC(=O)O)c1ccccc1 (configuration not stated) | 2% | 1% | i | 3% | -1% | -1%
Cc1ccc(-n2c(C)cc(/C=C3/C(=O)NC(=O)N(C)C3=O)c2C)cc1 | -15% | nt | i | -20% | -11% | -3%
COc1cccc(OC)c1CN1CCCC(C(=O)c2cccc(Cl)c2)C1 (configuration not stated) | ? | -19% | i | 18µM* | -34% | ?
O=C(c1ccncc1)N1CCC2(CC1)CN(Cc1ccccc1)C2 | 12% | nt | nt | -12% | nt | nt
Fc1ccc(Cn2nnnc2CN2CCC(n3nnc4cc(C(F)(F)F)ccc43)CC2)cc1 | ? | nt | ? | 18µM* | -10% | -27%
COc1ccc(Cn2c(N)c(C(=O)NCc3ccco3)c3nc4ccccc4nc32)cc1OC | 6.5µM* | ? | i | 6.5µM* | -51% | 16µM*
CCCCn1nnnc1C(c1ccccc1)N1CCC2(CC1)C(=O)NCN2c1ccccc1 (configuration not stated) | ? | 35% | ? | ? | 2% | ?
COC(=O)C1=C(c2ccc(F)cc2OCc2ccccc2)C[C@@H]2CC[C@H]1N2C(=O)NCCCc1ccccc1 | ? | 0% | ? | 26µM* | 0% | -11%
Nc1ncnc2c1ncn2[C@@H]1O[C@H](COP(=O)(O)CP(=O)(O)O)[C@@H](O)[C@H]1O | ? | 0% | i | 4.1µM* | -32% | 2%
COc1ccc(C(=O)CN2CCOCC2)cc1 | -5% | nt | nt | -21% | -42% | ?
CSCCC(c1nnnn1C1CCCC1)N1CCC2(CC1)C(=O)NCN2c1ccccc1 (configuration not stated) | ? | -1% | ? | ? | 0% | -5%
O=C1Nc2ccc(Br)cc2C(c2ccc(Cl)cc2)=NC1O (configuration not stated) | -16% | nt | ? | 3% | -27% | -18%
CC(C)OP(=O)(Oc1ccc(C(O)C(Cl)(Cl)Cl)cc1)OC(C)C (configuration not stated) | 18µM* | -20% | i | ? | -40% | -19%
Cc1ccc(NC(=O)N(Cc2ccc3c(c2)OCO3)C2CCN(Cc3ccccc3)CC2)cc1Cl | 15µM* | -38% | i | 4.6µM* | -39% | -31%
C=CCn1c(O)c(C(C)=NCCC(c2ccccc2)c2ccccc2)c(=O)[nH]c1=O | 16µM* | 3% | i | 21µM* | -6% | 0%
Nc1c(C(=O)NCC2CCCO2)c2nc3ccccc3nc2n1Cc1ccco1 (configuration not stated) | ? | ? | nt | ? | 8% | -14%
CN1C(=O)NC(=O)/C(=C\C=C\c2ccccc2[N+](=O)[O-])C1=O | 5.8µM* | 32µM* | 28µM* | ? | -19% | 11µM*
CCOC(=O)C1=C(C)OC(N)=C(C#N)C12C(=O)N(C)c1ccccc12 (configuration not stated) | -8% | 22% | i | 6% | -18% | ?
COc1cc(C2c3cc4c(cc3C(O)[C@H]3COC(=O)C23)OCO4)cc(OC)c1OC (some centres not stated) | 0.037µM* | nt | nt | 0.023µM* | nt | nt
CNc1ccc2oc(C[C@@H]3OC4(CC[C@@H]3C)O[C@H]([C@@H](C)C(=O)c3ccc[nH]3)[C@H](C)C[C@H]4C)nc2c1C(=O)O (some centres not stated) | 4.6µM* | nt | nt | 2.3µM* | nt | nt
CSc1ccc(C(=O)C2CCCN(Cc3cccnc3)C2)cc1 (configuration not stated) | ? | -32% | i | ? | 8% | 1%
CCOc1cc(CNCCc2c[nH]c3ccccc23)cc(Cl)c1OC | 5.8µM* | ? | ? | 8.2µM* | -94% | 16µM*
